Assay outcomes deposited in PubChem by several laboratories.
TWEAK-Fn14 inh – blocks TWEAK-Fn14 interaction in a reporter cell assay | TWEAK-stimulated Fn14 reporter cells, luciferase luminescence, 8 h | inhibition, % at 10 µM | 360,000 tested, 2% active | AID 1159606; in the data active means inhibition above about 50%
Shn3 3UTR inh – Schnurri-3 reporter inhibition in Clone20 osteoblasts | Clone20 osteoblast Shn3 3'UTR firefly luciferase, 24 h | inhibition, % at 12.5 µM | 360,000 tested, 0.52% active | AID 588674;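 active means mean inhibition of at least 75% with every replicate also reaching 75%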;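 further: 0% = median of neutral control wells and 100% = pilot-screen positive control compound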
TROY NFkB inh – blocks TROY-dependent signaling in reporter cells; inhibition, % at 10 µM; 360,000 tested, 0.98% active; AID 1347056; Q293 LMP1-TROYcd NF-kB luciferase reporter, 4 h;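 active means compounds whose plate-normalised and pattern-corrected inhibition of the luciferase reporter signal at the single screening dose is 50% or more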
HIF-2a inh – inhibitors of HIF-2a; AID 624352; 786-0 RCC cells HIF-2a reporter, luciferase luminescence, overnight; 360,000 tested, 0.72% active; inhibition, % at 18.8 µM;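 active means inhibition of the luminescence signal of 40% or more relative to plate controls, in a single-dose primary screen at 18.75 µM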
LMP1 NFkB inh – inhibitors of Epstein-Barr LMP1-induced NF-kappaB reporter; AID 504558; LMP1-induced NF-kappaB luciferase reporter cells, luminescence; inhibition, % at 12.5 µM; 350,000 tested, 0.69% active; in the data active means inhibition above about 41%;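 further: 0% = neutral control wells and 100% = reference inhibitor control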
TRPM1 prom inh – MITF TRPM1 promoter inhibition in SK-MEL-5 cells; SK-MEL-5 TRPM1 promoter luciferase, 24 h; inhibition, % at 12.5 µM; 330,000 tested, 0.83% active;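 active means mean inhibition across replicates of 60% or more, whatever share of single replicates reaches that level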
Numbers without * were called inactive. The list is not random: actives were taken first. Their share in the collection is about 3.4%.

Screening CC(C)n1cc(CN2CCCC(C(=O)Nc3ccccc3Oc3cccnc3)C2)cn1 (centres undefined) returned TWEAK-Fn14 inh 2, Shn3 3UTR inh 8, TROY NFkB inh -7, HIF-2a inh 19, LMP1 NFkB inh -1 and TRPM1 prom inh 3.
Screening O=C(NCCc1ccc(Cl)cc1)c1ccc2ccccc2n1 returned TWEAK-Fn14 inh 18, Shn3 3UTR inh -19, TROY NFkB inh -9, HIF-2a inh -136, LMP1 NFkB inh -12 and TRPM1 prom inh -9.
CN(Cc1ccc(Cl)c(Cl)c1)C(=O)c1cccc(S(=O)(=O)N2CCN(Cc3ccccc3)CC2)c1 was read as TWEAK-Fn14 inh 36, Shn3 3UTR inh 87*, TROY NFkB inh 39, HIF-2a inh 12, LMP1 NFkB inh 7 and TRPM1 prom inh 14.
For COC(=O)c1ccc2nc(-c3ccc4c(c3)OCO4)cn2c1 the results were TWEAK-Fn14 inh 89*, Shn3 3UTR inh 42, TROY NFkB inh 41, HIF-2a inh -37, LMP1 NFkB inh 48* and TRPM1 prom inh 17.
COc1ccc(Nc2cc(C)c3cc([N+](=O)[O-])ccc3n2)cc1 was read as TWEAK-Fn14 inh 51*, Shn3 3UTR inh -17, TROY NFkB inh -13, HIF-2a inh -133, LMP1 NFkB inh -7 and TRPM1 prom inh 2.
Nc1ccc2c(c1)C(=O)c1ccccc1-2 was read as TWEAK-Fn14 inh -21, Shn3 3UTR inh 3, TROY NFkB inh -11, HIF-2a inh -5, LMP1 NFkB inh 5 and TRPM1 prom inh -12.
For O=C(Nc1ccc(N2CCOCC2)cc1)c1nc2ccccc2s1 the results were TWEAK-Fn14 inh 40, Shn3 3UTR inh -8, TROY NFkB inh 55*, HIF-2a inh -211, LMP1 NFkB inh 20 and TRPM1 prom inh -35.
Screening Cc1ccc(NC(=O)CNCc2cccs2)c(Br)c1 returned TWEAK-Fn14 inh -26, Shn3 3UTR inh -76, TROY NFkB inh -55, HIF-2a inh -291, LMP1 NFkB inh -17 and TRPM1 prom inh -34.
Clc1ccc(OCc2cc(-c3ccccc3)no2)c(Cl)c1 was read as TWEAK-Fn14 inh 62*, Shn3 3UTR inh -48, TROY NFkB inh 50, HIF-2a inh -127, LMP1 NFkB inh 0 and TRPM1 prom inh -10.
Screening Cn1nnnc1SCc1nc2scc(-c3ccccc3)c2c(=O)[nH]1 returned TWEAK-Fn14 inh 0, Shn3 3UTR inh 10, TROY NFkB inh -6, HIF-2a inh -42, LMP1 NFkB inh -3 and TRPM1 prom inh -1.
Screening COc1ccc(-c2cc(=O)oc3c(C)c(OCC(=O)N(C)C)ccc23)cc1 returned TWEAK-Fn14 inh -23, Shn3 3UTR inh 2, TROY NFkB inh -2, HIF-2a inh 26, LMP1 NFkB inh 3 and TRPM1 prom inh -5.
Screening S=c1[nH]nc(-c2ccc(Cl)cc2Cl)n1-c1ccc2c(c1)OCCO2 returned TWEAK-Fn14 inh -23, Shn3 3UTR inh -3, TROY NFkB inh -27, HIF-2a inh -41, LMP1 NFkB inh -9 and TRPM1 prom inh -10.
`CCN(CC)c1ccc(/C=N/NC(=O)c2cccc(S(=O)(=O)N3CCOCC3)c2)cc1` gave TWEAK-Fn14 inh 16, Shn3 3UTR inh -16, TROY NFkB inh 6, HIF-2a inh -8, LMP1 NFkB inh -17 and TRPM1 prom inh 1.
Screening CC1CCCN(C2=NC(=O)/C(=C/c3cn(-c4ccccc4)nc3-c3cccc(S(=O)(=O)N(C)C)c3)S2)C1 (centres undefined) returned TWEAK-Fn14 inh 5, Shn3 3UTR inh 4, TROY NFkB inh 18, HIF-2a inh -2, LMP1 NFkB inh -7 and TRPM1 prom inh -5.
`Cc1cccc(NC(=O)c2ccc3c(Cl)c4c(nc3c2)CCCC4)n1` gave TWEAK-Fn14 inh 63*, Shn3 3UTR inh -26, TROY NFkB inh 71*, HIF-2a inh -123, LMP1 NFkB inh -34 and TRPM1 prom inh -23.
Screening Cc1nc2ccccn2c1-c1ccnn1S(=O)(=O)c1ccc(F)cc1 returned TWEAK-Fn14 inh 52*, Shn3 3UTR inh 56, TROY NFkB inh 16, HIF-2a inh 38, LMP1 NFkB inh -9 and TRPM1 prom inh 11.
Screening O=C(Nc1ccc([N+](=O)[O-])cc1)Nc1ccc(Cl)cc1F returned TWEAK-Fn14 inh 4, Shn3 3UTR inh 71, TROY NFkB inh 26, HIF-2a inh -112, LMP1 NFkB inh 23 and TRPM1 prom inh -7.
CCOc1ccc(NC2CCN(C(C)=O)CC2)cc1 was read as TWEAK-Fn14 inh 0, Shn3 3UTR inh -3, TROY NFkB inh -18, HIF-2a inh -7, LMP1 NFkB inh 42* and TRPM1 prom inh -7.
